# Source: PubChem BioAssay (National Center for Advancing Translational Sciences (NCATS))
# HP1b chromo inh: inhibitors of HP1-beta chromodomain binding to methylated histone tails. hit rate 0.56% among 390,000. AID 540317. Potency, µM (top dose mostly 114 µM), without a hit: top-dose activity change, negative = inhibition, actives largely listed as inhibitors. P83916. AlphaScreen HP1-beta / biotin-H3K9me3 peptide binding; note: nearly all actives have a fitted effect of over 70% in size
#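 AlphaScreen: HP1-beta (50 nM) preformed 30 min with biotin-H3(1-18)K9me3 peptide (50 nM) in PBS pH 7.4, 0.01% Tween-20. Compound added for 30 min at RT, then streptavidin donor/nickel chelate acceptor beads (10 ug/mL) for 30 min.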
# G9a block: inhibitors of human histone lysine methyltransferase G9a. Q96KQ7. G9a H3K9 monomethylation, AlphaScreen, 2 h. Potency, µM (top dose mostly 102 µM), for inactives: at the highest dose activity, negative = inhibition, actives largely listed as inhibitors. hit rate 8.8% among 350,000. AID 504332; note: % is set by controls: 0 for no effect and ±100 for the full control effect; nearly all actives have a fitted effect of over 75% in size
#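 Compounds were preincubated with 20 nM G9a for 15 min, after which biotinylated H3K9 peptide (500 nM) and SAM (20 uM) started a 2 h room-temperature reaction. Monomethylated product was quantified by antibody-based AlphaScreen chemiluminescence.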
# TDP1 inh: blocks human tyrosyl-DNA phosphodiesterase 1. Q9NUW8. AID 485290. Potency, µM (top dose mostly 130 µM), without a hit: at the highest dose activity change, negative = inhibition, actives largely listed as inhibitors. hit rate 0.28% among 350,000. recombinant TDP1, AlphaScreen DNA substrate cleavage; note: % is set by controls: 0 for no effect and ±100 for the full control effect; nearly all actives have a fitted effect of over 40% in size
#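 Signal: AlphaScreen proximity between streptavidin donor and anti-FITC acceptor beads on intact substrate. Reaction: Tdp1 1 nM, substrate 15 nM final, 5 min RT after 15 min compound preincubation.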
# Sfp inh: blocks B. subtilis Sfp PPTase activity; Q9F4F7; Biochemical Sfp PPTase activity, qHTS; Potency, µM, inactives show largest response in the series, negative = inhibition, usual class: inhibitors; hit rate 3.5% among 310,000; AID 1490;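 note: the enzyme is Sfp with the accession as filed and its product quenches rhodamine fluorescence; 0% = enzyme reaction without inhibitor and -100% = no enzyme wells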
#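 With Hepes-Na pH 7.6 buffer containing 10 mM MgCl2, Sfp (15 nM) modified BHQ-2-YbbR (12.5 uM) using rhodamine-CoA (5 uM). Two reads 30 minutes apart at 525/598 nm yielded each well's rate.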
# BAZ2B block: inhibitors of human BAZ2B bromodomain. Q9UIF8. AlphaScreen BAZ2B-H3K14Ac peptide displacement. Potency, µM (highest dose often 114 µM), inactives show at the highest dose activity change, negative = inhibition, hits mostly inhibitors. hit rate 4.4% among 360,000. AID 504333; note: % is set by controls: 0 for no effect and ±100 for the full control effect; nearly all actives have a fitted effect of over 60% in size
#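 Inhibition is scored as reduced AlphaScreen emission. The BAZ2B/b-H3(5-23)K14Ac complex (50 nM each) in PBS pH 7.4, 0.01% Tween-20 meets compound (up to 110 uM) for 30 min at RT before bead addition.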
# JMJD2A Tudor: blocks the human JMJD2A Tudor domain. O75164. hit rate 4.4% among 390,000. AlphaScreen JMJD2A-Tudor / H3K4me3 peptide binding. Potency, µM (top dose mostly 114 µM), for the others: at the top dose activity change, negative = inhibition, most hits filed as inhibitors; note: % is set by controls: 0 for no effect and ±100 for the full control effect; nearly all actives have a fitted effect of over 50% in size
# * marks the source's active call; other numbers are inactive results; i = inactive; ? = inconclusive; . = not tested or not shown; [ ] = remark or other dose. Sampled rows, rich in hits. Any-hit rate of the full collection: about 12%. Calls come from the whole dose curve; as a rule, active = well fitted curve in the direction sought with a large enough effect; inconclusive = small, poorly fitted or top-dose-only effect, or another doubt; inactive = no such curve, though single readings can be large; an effect the other way counts as inactive or inconclusive. Potency is the fitted concentration of half-maximal effect.
SMILES,HP1b chromo inh,G9a block,TDP1 inh,Sfp inh,BAZ2B block,JMJD2A Tudor
Cc1ccccc1-c1nnc(SC(C)C(=O)NC2CCCC2)o1 (stereo not given),35%,?,1%[56.1 µM],.,10%,8%
CCOc1ccc(NC(=O)CCc2c(C)nc3c4c(C)cc(C)nc4nn3c2C)cc1,73%,27%[59 µM],3%,.,21%,-14%
C(=Nc1ccccc1)c1ccc[nH]1,12%,.,.,.,.,-16%
O=S(NCc1ccccc1)C12CC3CC(CC(C3)C1)C2 (stereo not given),18%,-26%[12.7 µM],7%,18%,8%,-14%
Cc1cc(C)c2nc3sc(C(=O)N4CCOCC4)c(N)c3cc2c1,19%,?,.,?,-20%,-20%
S=C(c1ccccc1)N1CCN(C(=S)c2ccccc2)CC1,39%,?,-3%,1%,-29%,1%
Cc1nnc(SCC(=O)N2CCN(Cc3ccccc3)CC2)s1,8%,?,-1%,5%,-9%,-1%
Cc1ccccc1C1=Nn2c(nnc2-c2ccco2)SC1,30%,28µM*,4%,?,-24%,-25%
O=C(O)c1ccc(N/N=C/c2cn(Cc3ccc(F)cc3)c3ccccc23)cc1,-31%,45µM*,5%,-13%,45µM*,56µM*
COC(=O)CN1C(=O)[C@H]2[C@@H](c3ccc(C)o3)N3C(=O)CN(Cc4ccccc4)C(=O)[C@@]3(Cc3ccccc3)[C@H]2C1=O,18%,-21%,.,?,-4%,-16%
O=C(CNS(=O)(=O)c1ccccc1)N1CCc2ccccc2C1,-2%,.,.,0%,7%,-10%
CCN1CCN(CCn2c(=S)[nH]c3ccccc3c2=O)CC1,31%,?,2%,1%,3%,-30%
Cc1nnc(NC(=O)c2nc(S(=O)(=O)Cc3ccccc3C)ncc2Cl)s1,33%,?,-5%,?,56µM*,?
CCC1Nc2ncnc(N3CCOCC3)c2N(Cc2ccccc2)C1=O (stereo not given),36%,28%[2.33 µM],-2%,.,2%,-21%
C/C(=N\N(c1ccccc1)c1ccccc1)c1ccc(O)cc1,?,79µM*,11%,-1%,50µM*,40µM*
CC(=O)N1CC=CC1(C)C(=O)O (stereo not given),28%,50µM*,0%,26%,-4%,-11%
Cc1csc2nc(-c3cccc(NC(=O)c4ccc(S(N)(=O)=O)cc4)c3)cn12,15%[57 µM],9%[59 µM],0%,.,3%,-22%
COc1ccc(N2CCN(C(=O)c3cccc(NS(=O)(=O)c4cccc(F)c4)c3)CC2)cc1,12%,.,8%,19%,40µM*,-30%
Oc1ccc(C(c2nnnn2C2CCCCC2)N2CCOCC2)cc1 (stereo not given),23%,22µM*,7%,?,?,-21%
O=C(CN1CCN(c2nc(-c3ccc(F)cc3)cs2)CC1)Nc1ccc2c(c1)OCO2,-24%,45µM*,3%,2%,?,-26%
CNC(=O)c1cc(Oc2ccc(NC(=O)Nc3ccc(Cl)c(C(F)(F)F)c3)cc2)ccn1,1%,28%[2.33 µM],3%,-3%,-12%,?
O=C1SC(Cc2ccccc2)C(=O)N1c1ccccc1 (stereo not given),7%,-3%[59 µM],.,20%,4%,3%
CC(=O)Nc1cc(C(F)(F)F)ccc1N1CCOCC1,22%,10%[59 µM],1%,-6%,2%,-13%
COCc1c(C(=O)N/N=C\c2ccccn2)nnn1-c1nonc1N,24%,0.79µM*,1%,56µM*,40µM*,79µM*
Cc1cccc2cc(CN(CC3CCCO3)C(=S)NCc3ccco3)c(=O)[nH]c12 (stereo not given),4%,-6%[59 µM],3%,50µM*,-2%,-14%
SMILES,HP1b chromo inh,G9a block,TDP1 inh,Sfp inh,BAZ2B block,JMJD2A Tudor
CCOc1ccccc1Nc1ccnc2cc(Cl)ccc12,90%,4%,3%,0%,5%,16%
Cc1ccc(-c2n[nH]c(=S)n2/N=C/c2c(C)[nH]n(-c3ccccc3)c2=O)cc1,13%,1.3µM*,9%,50µM*,.,?
CCC(=O)N1c2ccccc2NC2=C(C(=O)CCC2)C1c1ccc(N(C)C)cc1 (stereo not given),40%,50µM*,-3%,9%,-5%,-19%
Cc1cccc(NC(=S)N2CCC(NC(=O)C3CCCCC3)CC2)c1,26%,11%,2%,15%,0%,-5%
CC(C)COc1ccc(Cc2cnc(N)nc2N)cc1,14%,-9%[59 µM],5%,-8%,-14%,-27%
CCCC(=O)Nc1ccc2nc(SCCOc3ccccc3)sc2c1,47%,6%[59 µM],-1%,.,?,-9%
CCOC(=O)N1CCN(C(=S)NC(=O)c2ccc(Br)cc2)CC1,13%,50µM*,5%,8%,-18%,-21%
Cc1nnc(C)n1/N=C/c1cc(Br)cc(Br)c1O,13%,1.6µM*,-7%,-10%,50µM*,-23%
O=C(O)CCC(=O)Nc1ccc2c(c1)Cc1cc(NC(=O)CCC(=O)O)ccc1-2,3%,39%[0.501 µM],.,-8%,?,89µM*
Cc1ccc(C(=O)/C=C/c2cn(CC(O)CN3CCOCC3)c3ccccc23)cc1 (stereo not given),-1%,-14%[59 µM],2%,-5%,?,-28%
COc1ccc(CCNCC(=O)Nc2ccc(OC(F)F)cc2)cc1,9%,6%,-12%,7%,1%,5%
COc1ccc(CNC(=O)c2ccc(CS(=O)Cc3ccccc3Cl)o2)cc1 (stereo not given),34%,10%[59 µM],8%,.,-15%,-13%
Cc1cc(C(=O)CN2CCCC2)c(C)n1-c1ccc(Cl)cc1,5%,50µM*,2%,13%,-39%,-33%
CCOC(=O)c1ccccc1NC1CC(=O)N(c2ccccc2C)C1=O (stereo not given),7%,?,0%,79µM*,1%,-20%
CCOC(=O)C(=O)Nc1ncc(Cl)s1,-8%,-47%,.,13%,-9%,-14%
COc1ccc(C2C(C(=O)c3ccco3)=C(O)C(=O)N2c2nnc(C)s2)cc1OC (stereo not given),-6%,50µM*,-8%,-23%,-3%,25µM*
COC(=O)N/N=C/c1sc(N2CCCCC2)nc1-c1cccs1,16%,50µM*,5%,22µM*,?,?
NC1=NC(=O)/C(=C\c2ccco2)S1,56µM*,-44%[12.7 µM],.,35µM*,79µM*,50µM*
CCn1c(/C=C/N(C)c2ccccc2)[n+](CC)c2ccc(Cl)cc21,18%,?,0%,-2%,-5%,-20%
